# Test results: article PMC7862700, “An all-to-all approach to the identification of sequence-specific readers for epigenetic DNA modifications on cytosine”
# Legend:
# Experiment in all cases: DAPPL (digital affinity profiling via proximity ligation, sequencing); 10 mM Tris-HCl pH 7.5, 50 mM NaCl, 1 mM DTT, 4% glycerol, room temperature, 30 min; GST-TFs on glutathione beads, 16-mer random dsDNA library, 0.1% formaldehyde crosslink after washing; high values mean tight binding
# FLI1 = biological target: T1, FLI1 (Homo sapiens, UniProt Q01543 1-452); details: protein: recombinant; tags: N-terminal GST; dsDNA, one strand shown
# T1 sequence: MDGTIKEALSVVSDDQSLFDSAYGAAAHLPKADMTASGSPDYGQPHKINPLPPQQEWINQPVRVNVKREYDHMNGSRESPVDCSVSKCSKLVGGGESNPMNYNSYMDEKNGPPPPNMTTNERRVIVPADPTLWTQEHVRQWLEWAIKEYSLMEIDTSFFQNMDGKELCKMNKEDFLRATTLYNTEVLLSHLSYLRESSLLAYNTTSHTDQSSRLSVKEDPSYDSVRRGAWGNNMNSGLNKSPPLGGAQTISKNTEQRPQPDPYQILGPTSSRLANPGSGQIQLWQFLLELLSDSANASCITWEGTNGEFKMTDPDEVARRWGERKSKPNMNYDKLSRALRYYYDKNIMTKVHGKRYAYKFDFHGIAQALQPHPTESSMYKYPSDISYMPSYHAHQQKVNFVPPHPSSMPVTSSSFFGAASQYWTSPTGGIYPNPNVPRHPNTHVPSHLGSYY
# Method in brief: (§1)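 GST fusions of human transcription factors were expressed in yeast and captured with glutathione beads. Once given DNA barcodes and pooled alongside a tag-only sample, they were incubated for 30 min at room temperature with 200 nmole of a random double-stranded 16-mer DNA library in Tris/NaCl/DTT/glycerol buffer, then washed, crosslinked (0.1% formaldehyde), proximity-ligated, PCR-amplified and sequenced on an Illumina NextSeq500. The binding signal of each hexamer is its read frequency for a factor divided by its frequency for the tag-only sample.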
# ELK1 = biological target: T2, ELK1 (Homo sapiens, UniProt P19419 1-428); details: protein: recombinant; tags: N-terminal GST; dsDNA, one strand shown
# T2 sequence: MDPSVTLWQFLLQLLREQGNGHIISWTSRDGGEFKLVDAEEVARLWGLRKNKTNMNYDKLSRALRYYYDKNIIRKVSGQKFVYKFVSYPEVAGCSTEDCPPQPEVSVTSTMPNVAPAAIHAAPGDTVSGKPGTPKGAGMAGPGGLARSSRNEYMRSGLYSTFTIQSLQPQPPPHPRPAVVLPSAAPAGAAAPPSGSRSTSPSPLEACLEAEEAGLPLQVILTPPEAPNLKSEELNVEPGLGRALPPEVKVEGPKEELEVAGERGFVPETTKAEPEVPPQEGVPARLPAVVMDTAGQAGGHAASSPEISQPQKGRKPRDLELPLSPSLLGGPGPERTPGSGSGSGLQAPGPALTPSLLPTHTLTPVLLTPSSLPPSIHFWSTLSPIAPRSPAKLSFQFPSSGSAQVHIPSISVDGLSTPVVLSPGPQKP
# Method in brief: as §1
# GABPA = biological target: T3, GABPA (Homo sapiens, UniProt Q06546 1-454); details: protein: recombinant; tags: N-terminal GST; dsDNA, one strand shown
# T3 sequence: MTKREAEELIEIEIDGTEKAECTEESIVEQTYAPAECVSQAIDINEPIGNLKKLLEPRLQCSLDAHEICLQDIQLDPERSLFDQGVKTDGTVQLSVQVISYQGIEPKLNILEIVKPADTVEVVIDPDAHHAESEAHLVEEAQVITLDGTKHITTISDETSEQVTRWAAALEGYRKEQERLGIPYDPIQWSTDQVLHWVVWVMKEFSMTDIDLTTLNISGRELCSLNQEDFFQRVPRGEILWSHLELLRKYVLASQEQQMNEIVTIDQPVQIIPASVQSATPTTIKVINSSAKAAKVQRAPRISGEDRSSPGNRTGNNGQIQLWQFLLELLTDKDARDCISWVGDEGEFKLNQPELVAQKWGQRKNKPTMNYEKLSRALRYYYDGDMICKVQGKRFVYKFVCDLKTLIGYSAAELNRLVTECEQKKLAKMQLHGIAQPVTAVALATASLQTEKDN
# Method in brief: as §1
# ERG = biological target: T4, ERG (Homo sapiens, UniProt P11308 1-479); details: protein: recombinant; tags: N-terminal GST; dsDNA, one strand shown
# T4 sequence: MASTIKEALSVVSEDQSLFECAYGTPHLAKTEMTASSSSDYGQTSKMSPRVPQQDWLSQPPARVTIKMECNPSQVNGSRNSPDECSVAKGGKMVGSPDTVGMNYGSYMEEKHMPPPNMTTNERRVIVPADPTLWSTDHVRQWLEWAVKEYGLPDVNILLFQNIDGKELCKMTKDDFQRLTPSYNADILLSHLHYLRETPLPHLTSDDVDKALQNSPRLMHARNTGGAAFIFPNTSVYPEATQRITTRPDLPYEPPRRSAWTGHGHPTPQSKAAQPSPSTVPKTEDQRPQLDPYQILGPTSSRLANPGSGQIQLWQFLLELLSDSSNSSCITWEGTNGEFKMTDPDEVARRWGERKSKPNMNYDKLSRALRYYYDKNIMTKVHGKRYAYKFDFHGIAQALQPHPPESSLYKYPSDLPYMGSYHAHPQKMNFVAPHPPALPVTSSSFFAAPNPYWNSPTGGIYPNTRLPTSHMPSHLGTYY
# Method in brief: as §1
# ELF1 = ELF1 (Homo sapiens, UniProt P32519 1-619); details: protein: recombinant; tags: N-terminal GST; dsDNA, one strand shown
# Sequence of ELF1 (P32519 whole entry): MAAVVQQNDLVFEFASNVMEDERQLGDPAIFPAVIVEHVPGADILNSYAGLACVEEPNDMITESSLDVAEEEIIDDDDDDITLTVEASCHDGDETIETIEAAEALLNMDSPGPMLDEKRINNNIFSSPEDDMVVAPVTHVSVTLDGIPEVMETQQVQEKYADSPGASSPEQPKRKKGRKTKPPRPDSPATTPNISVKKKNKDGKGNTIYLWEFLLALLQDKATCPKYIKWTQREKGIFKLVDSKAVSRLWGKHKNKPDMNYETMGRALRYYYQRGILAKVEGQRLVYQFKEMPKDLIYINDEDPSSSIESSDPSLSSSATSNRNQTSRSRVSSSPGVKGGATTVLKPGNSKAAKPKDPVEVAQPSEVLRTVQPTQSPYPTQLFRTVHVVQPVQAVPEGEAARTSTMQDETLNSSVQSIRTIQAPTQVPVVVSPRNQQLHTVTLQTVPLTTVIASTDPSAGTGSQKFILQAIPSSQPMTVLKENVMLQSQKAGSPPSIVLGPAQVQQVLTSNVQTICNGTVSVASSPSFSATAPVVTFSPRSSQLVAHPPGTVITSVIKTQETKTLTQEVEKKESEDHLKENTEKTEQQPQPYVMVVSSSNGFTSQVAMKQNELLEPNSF
# Method in brief: as §1
# EHF = biological target: T5, EHF (Homo sapiens, UniProt Q9NZC4 1-300); details: protein: recombinant; tags: N-terminal GST; dsDNA, one strand shown
# T5 sequence: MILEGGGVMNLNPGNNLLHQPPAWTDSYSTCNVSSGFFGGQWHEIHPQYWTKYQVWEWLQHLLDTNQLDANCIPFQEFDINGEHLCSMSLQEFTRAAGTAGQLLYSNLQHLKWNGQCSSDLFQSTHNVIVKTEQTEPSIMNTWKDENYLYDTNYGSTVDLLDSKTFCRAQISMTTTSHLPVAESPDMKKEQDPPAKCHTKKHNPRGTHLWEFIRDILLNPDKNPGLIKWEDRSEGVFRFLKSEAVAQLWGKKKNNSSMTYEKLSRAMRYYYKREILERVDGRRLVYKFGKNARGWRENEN
# Method in brief: as §1
# SPI1 = SPI1 (Homo sapiens, UniProt P17947 1-270); details: protein: recombinant; tags: N-terminal GST; dsDNA, one strand shown
# Method in brief: as §1
# SPIB = SPIB (Homo sapiens, UniProt Q01892 1-262); details: protein: recombinant; tags: N-terminal GST; dsDNA, one strand shown
# Sequence of SPIB (Q01892 whole entry): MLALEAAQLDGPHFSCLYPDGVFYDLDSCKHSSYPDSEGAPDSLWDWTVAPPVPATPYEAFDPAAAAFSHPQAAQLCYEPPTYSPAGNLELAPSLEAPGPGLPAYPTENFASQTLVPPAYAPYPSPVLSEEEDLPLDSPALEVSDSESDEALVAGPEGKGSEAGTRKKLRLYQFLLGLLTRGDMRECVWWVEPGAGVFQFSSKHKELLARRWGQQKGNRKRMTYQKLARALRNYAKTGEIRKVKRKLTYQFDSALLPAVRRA
# Method in brief: as §1
# ELK3 = biological target: T6, ELK3 (Homo sapiens, UniProt P41970 1-407); details: protein: recombinant; tags: N-terminal GST; dsDNA, one strand shown
# T6 sequence: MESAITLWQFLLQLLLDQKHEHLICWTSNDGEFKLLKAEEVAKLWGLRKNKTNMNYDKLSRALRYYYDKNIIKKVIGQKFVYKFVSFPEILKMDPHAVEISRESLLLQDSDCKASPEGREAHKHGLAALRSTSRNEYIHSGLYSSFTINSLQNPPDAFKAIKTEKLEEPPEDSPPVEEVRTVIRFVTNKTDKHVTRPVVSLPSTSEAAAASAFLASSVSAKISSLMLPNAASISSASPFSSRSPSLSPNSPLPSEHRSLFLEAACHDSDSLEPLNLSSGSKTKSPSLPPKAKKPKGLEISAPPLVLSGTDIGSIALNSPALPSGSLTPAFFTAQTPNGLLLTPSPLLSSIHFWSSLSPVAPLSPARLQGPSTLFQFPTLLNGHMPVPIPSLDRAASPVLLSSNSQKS
# Method in brief: as §1
# FEV = biological target: T7, FEV (Homo sapiens, UniProt Q99581 1-238); details: protein: recombinant; tags: N-terminal GST; dsDNA, one strand shown
# T7 sequence: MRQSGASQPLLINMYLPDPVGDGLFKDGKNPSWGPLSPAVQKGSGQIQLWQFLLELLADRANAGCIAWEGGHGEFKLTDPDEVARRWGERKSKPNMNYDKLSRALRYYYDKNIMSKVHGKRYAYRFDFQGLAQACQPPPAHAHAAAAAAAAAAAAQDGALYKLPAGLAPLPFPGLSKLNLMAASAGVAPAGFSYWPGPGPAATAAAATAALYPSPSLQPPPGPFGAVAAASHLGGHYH
# Method in brief: as §1
# ETV5 = ETV5 (Homo sapiens, UniProt P41161 1-510); details: protein: recombinant; tags: N-terminal GST; dsDNA, one strand shown
# Sequence of ETV5 (P41161 whole entry): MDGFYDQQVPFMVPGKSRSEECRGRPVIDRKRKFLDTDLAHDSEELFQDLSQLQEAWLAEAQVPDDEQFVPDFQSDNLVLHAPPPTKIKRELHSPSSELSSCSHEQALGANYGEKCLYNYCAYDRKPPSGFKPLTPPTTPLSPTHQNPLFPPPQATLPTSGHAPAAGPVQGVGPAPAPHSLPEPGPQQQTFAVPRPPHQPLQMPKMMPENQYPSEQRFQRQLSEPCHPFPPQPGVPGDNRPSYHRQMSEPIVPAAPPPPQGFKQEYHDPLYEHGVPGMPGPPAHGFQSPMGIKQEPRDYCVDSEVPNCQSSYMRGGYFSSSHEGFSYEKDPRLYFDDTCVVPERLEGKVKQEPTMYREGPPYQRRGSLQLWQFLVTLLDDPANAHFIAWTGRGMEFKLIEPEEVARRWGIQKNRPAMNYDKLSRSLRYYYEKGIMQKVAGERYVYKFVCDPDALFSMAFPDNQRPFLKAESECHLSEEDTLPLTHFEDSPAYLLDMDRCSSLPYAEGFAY
# Method in brief: as §1
# HSF1 = HSF1 (Homo sapiens, UniProt Q00613 1-529); details: protein: recombinant; tags: N-terminal GST; chain copies: 3; dsDNA, one strand shown
# Sequence of HSF1 (Q00613 whole entry): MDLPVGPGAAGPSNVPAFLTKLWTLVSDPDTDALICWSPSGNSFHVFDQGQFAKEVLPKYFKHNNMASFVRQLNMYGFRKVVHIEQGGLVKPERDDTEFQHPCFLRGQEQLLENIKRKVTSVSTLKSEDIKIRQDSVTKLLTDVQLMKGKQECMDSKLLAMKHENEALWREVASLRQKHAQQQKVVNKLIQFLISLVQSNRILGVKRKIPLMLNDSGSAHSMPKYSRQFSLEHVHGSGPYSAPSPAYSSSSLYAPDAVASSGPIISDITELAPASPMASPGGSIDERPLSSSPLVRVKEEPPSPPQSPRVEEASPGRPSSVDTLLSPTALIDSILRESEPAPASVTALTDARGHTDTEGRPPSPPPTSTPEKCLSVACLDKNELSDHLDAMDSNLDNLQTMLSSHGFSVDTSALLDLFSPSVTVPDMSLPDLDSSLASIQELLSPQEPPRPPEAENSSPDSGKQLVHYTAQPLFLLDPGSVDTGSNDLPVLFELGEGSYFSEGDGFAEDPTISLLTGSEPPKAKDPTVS
# Method in brief: as §1
# SPIC = biological target: T8, SPIC (Homo sapiens, UniProt Q8N5J4 1-248); details: protein: recombinant; tags: N-terminal GST; dsDNA, one strand shown
# T8 sequence: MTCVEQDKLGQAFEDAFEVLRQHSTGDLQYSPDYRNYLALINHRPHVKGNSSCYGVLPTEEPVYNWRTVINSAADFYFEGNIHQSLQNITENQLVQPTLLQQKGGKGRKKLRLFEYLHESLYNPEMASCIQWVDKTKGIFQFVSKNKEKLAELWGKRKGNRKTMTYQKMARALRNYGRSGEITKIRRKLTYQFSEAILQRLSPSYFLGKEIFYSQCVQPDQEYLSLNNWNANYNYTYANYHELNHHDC
# Method in brief: as §1
# ELF4 = ELF4 (Homo sapiens, UniProt Q99607 1-663); details: protein: recombinant; tags: N-terminal GST; dsDNA, one strand shown
# Sequence of ELF4 (Q99607 whole entry): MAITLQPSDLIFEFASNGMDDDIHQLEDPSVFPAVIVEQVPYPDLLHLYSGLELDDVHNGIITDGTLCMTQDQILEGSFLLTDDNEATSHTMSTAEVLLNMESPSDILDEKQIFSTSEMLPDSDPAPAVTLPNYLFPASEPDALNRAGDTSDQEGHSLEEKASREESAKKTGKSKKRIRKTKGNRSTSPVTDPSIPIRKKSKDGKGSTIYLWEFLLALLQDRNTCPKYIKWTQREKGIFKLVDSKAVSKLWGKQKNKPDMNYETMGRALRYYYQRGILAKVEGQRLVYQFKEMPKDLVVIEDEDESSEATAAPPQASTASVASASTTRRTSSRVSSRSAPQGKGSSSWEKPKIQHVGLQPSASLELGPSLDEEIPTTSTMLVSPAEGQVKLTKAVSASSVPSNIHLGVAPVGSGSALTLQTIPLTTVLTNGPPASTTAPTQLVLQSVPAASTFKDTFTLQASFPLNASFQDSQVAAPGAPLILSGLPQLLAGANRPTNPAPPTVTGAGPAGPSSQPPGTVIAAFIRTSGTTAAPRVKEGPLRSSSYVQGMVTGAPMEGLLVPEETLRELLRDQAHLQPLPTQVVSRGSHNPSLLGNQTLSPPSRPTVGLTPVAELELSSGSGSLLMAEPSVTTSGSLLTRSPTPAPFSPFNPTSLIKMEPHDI
# Method in brief: as §1
# ELK4 = biological target: T9, ELK4 (Homo sapiens, UniProt P28324-2 1-405); details: protein: recombinant; tags: N-terminal GST; dsDNA, one strand shown
# T9 sequence: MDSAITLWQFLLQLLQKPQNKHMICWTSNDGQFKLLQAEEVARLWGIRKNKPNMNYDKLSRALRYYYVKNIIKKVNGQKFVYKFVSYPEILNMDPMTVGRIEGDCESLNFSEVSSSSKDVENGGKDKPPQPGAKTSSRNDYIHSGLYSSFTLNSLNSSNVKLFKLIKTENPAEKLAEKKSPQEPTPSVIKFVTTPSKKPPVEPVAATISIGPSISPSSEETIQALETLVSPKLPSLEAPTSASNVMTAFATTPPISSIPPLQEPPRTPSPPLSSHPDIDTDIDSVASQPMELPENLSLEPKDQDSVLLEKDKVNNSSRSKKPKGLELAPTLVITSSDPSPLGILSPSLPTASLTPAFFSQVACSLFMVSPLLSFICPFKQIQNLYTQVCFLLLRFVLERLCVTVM
# Method in brief: as §1
# ETV2 = biological target: T10, ETV2 (Homo sapiens, UniProt O00321 1-342); details: protein: recombinant; tags: N-terminal GST; dsDNA, one strand shown
# T10 sequence: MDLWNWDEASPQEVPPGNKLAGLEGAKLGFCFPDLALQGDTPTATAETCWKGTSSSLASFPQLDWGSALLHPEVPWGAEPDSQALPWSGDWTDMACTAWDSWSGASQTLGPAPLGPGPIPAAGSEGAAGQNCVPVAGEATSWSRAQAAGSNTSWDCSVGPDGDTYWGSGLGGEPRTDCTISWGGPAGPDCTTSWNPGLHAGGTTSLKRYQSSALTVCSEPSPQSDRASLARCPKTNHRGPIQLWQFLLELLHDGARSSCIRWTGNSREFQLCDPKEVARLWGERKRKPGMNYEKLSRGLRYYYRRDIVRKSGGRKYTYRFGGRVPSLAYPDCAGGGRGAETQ
# Method in brief: as §1
# ELF3 = biological target: T11, ELF3 (Homo sapiens, UniProt P78545 1-371); details: protein: recombinant; tags: N-terminal GST; dsDNA, one strand shown
# T11 sequence: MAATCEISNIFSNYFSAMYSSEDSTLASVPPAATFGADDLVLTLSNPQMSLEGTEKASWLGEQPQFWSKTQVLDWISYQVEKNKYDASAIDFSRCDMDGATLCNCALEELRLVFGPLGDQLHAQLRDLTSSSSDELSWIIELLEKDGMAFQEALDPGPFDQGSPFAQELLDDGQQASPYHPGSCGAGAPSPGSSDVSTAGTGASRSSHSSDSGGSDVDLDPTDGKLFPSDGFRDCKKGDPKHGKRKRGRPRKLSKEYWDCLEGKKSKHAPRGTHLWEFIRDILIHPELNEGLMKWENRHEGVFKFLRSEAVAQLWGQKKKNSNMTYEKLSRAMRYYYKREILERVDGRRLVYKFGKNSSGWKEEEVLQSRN
# Method in brief: as §1
# CRX = CRX (Homo sapiens, UniProt O43186 1-299); details: protein: recombinant; tags: N-terminal GST; dsDNA, one strand shown
# Sequence of CRX (O43186 whole entry): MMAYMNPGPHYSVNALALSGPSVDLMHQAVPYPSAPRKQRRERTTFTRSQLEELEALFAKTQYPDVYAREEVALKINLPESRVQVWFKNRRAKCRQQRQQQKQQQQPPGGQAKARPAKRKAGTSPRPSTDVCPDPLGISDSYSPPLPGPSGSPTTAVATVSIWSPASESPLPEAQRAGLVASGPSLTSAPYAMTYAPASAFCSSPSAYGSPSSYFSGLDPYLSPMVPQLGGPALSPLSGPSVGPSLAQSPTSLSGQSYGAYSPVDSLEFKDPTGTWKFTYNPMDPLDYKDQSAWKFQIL
# Method in brief: as §1
# ETV1 = ETV1 (Homo sapiens, UniProt P50549 1-477); details: protein: recombinant; tags: N-terminal GST; dsDNA, one strand shown
# Sequence of ETV1 (P50549 whole entry): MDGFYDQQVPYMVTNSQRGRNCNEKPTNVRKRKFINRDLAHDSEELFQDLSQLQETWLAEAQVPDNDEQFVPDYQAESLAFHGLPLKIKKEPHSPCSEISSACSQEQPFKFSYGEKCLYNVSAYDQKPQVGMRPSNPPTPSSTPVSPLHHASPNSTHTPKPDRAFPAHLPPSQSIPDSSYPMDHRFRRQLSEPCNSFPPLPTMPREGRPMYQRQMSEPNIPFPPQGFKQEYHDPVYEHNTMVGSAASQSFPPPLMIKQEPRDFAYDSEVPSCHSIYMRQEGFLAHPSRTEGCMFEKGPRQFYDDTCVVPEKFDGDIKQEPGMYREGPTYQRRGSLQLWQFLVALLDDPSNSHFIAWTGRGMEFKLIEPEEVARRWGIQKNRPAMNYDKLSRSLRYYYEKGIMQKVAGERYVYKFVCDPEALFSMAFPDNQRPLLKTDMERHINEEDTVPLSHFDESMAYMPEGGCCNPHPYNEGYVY
# Method in brief: as §1
sequence,measurement,setting,value
TCAATA,binding signal,FLI1,"1.21 fold enrichment (6-mer frequency, TF over GST control)"
same,binding signal,ELK1,"1.17 fold enrichment (6-mer frequency, TF over GST control)"
same,binding signal,GABPA,"1.24 fold enrichment (6-mer frequency, TF over GST control)"
same,binding signal,ERG,"1.14 fold enrichment (6-mer frequency, TF over GST control)"
same,binding signal,ELF1,"1.17 fold enrichment (6-mer frequency, TF over GST control)"
same,binding signal,EHF,"1.14 fold enrichment (6-mer frequency, TF over GST control)"
same,binding signal,SPI1,"1.23 fold enrichment (6-mer frequency, TF over GST control)"
same,binding signal,SPIB,"1.06 fold enrichment (6-mer frequency, TF over GST control)"
same,binding signal,ELK3,"1.2 fold enrichment (6-mer frequency, TF over GST control)"
same,binding signal,FEV,"1.15 fold enrichment (6-mer frequency, TF over GST control)"
same,binding signal,ETV5,"1.21 fold enrichment (6-mer frequency, TF over GST control)"
same,binding signal,HSF1,"1.18 fold enrichment (6-mer frequency, TF over GST control)"
same,binding signal,SPIC,"1.06 fold enrichment (6-mer frequency, TF over GST control)"
same,binding signal,ELF4,"1.17 fold enrichment (6-mer frequency, TF over GST control)"
same,binding signal,ELK4,"1.29 fold enrichment (6-mer frequency, TF over GST control)"
same,binding signal,ETV2,"1.26 fold enrichment (6-mer frequency, TF over GST control)"
same,binding signal,ELF3,"1.23 fold enrichment (6-mer frequency, TF over GST control)"
same,binding signal,CRX,"1.34 fold enrichment (6-mer frequency, TF over GST control)"
same,binding signal,ETV1,"1.24 fold enrichment (6-mer frequency, TF over GST control)"
